Assay results as given in ChEMBL document CHEMBL3988442, “University of Dundee, Small-Polar-MMV Screening Library” (2021).
About 13,000 (27%) of roughly 48,000 compounds showed an effect of 50% or more. The list shows a part of the results.

test system: Wolbachia pipientis; assay: Anti-Wolbachia Cell-Based Screen; type: functional; set-up: scale not given: in the data most compounds retested in dose-response had high values; conditions: 5 µM

Structure (SMILES) | Percent Effect
Cc1nc(C2CCCN2C(=O)COCCOc2ccccc2)no1 (stereo not given) | -5.15%
COc1ccnc(NC2CCN(CC(=O)Nc3ccccc3)CC2)n1 | -1.982%
O=C(O)COc1ccc(CN2CCCC(CCc3ccccc3)C2)cc1 (stereo not given) | 98.9%
O=C(O)C(F)(F)F.O=C1NC(c2ccccc2)=N[C@@]12CC[C@@H]1CN(Cc3ccccc3)C[C@@H]12 | 4.255%
O=C(Nc1ccc(F)cc1)C1CNCCN1C(=O)CCO (stereo not given) | -8.613%
COCCN1CCc2cc(C(=O)N(C)C)c(NC(C)C)nc2CC1.O=C(O)C(F)(F)F.O=C(O)C(F)(F)F | 7.689%
CCCC(=O)NC1CCCN(c2nc3ccccc3cc2CO)C1 (stereo not given) | 0.5391%
CC(c1ccc(Cl)cc1)N1CCN(CCNS(C)(=O)=O)CC1 (stereo not given) | -1.965%
O=C(C1CCCC1)N1CCCC2(CCN(c3cnccn3)CC2)C1.O=C(O)C(F)(F)F | -29.32%
CC(C)NC(=O)c1nnn(-c2cccc(C(F)(F)F)c2)c1N | 5.987%
Cc1cc(C(=O)N2CC[C@H](OCC3CC3)[C@@H]2Cc2cccnc2)no1 | -4.828%
COC(=O)c1cc(NS(=O)(=O)c2cn(C)cn2)c(F)cc1F | -3.496%
Cc1nonc1C1CCCN1C(=O)CCc1cc2n(n1)CCCNC2 (stereo not given) | 9.259%
CC(C)(C)C(=O)N1CC(=O)N(Cc2ccco2)CC(O)C1 (stereo not given) | 96.28%
Cc1ccc(C(=O)N2CCc3c(COCC4CC4)cncc3C2)o1 | -16.58%
CN(Cc1cnn(C)c1)S(=O)(=O)N1CCCCCC1 | 16.54%
O=C1NCCCCC1NC(=O)N1CCc2ccccc21 (stereo not given) | -9.694%
CCc1nccn1CC(=O)Nc1cccc(C(=O)OC)c1 | 94.76%
NC(=O)CCNC(=O)Cc1cccc(I)c1 | -0.109%
CCOC1CC2(CCN(C(=O)Cc3ccccn3)CC2)C1.O=C(O)C(F)(F)F | -13.33%
CCc1nc(CN2CCN(C(=O)c3cc(C)nn3C)CC2)cs1 | -4.839%
Cc1cc(C(F)(F)F)nc(C2(C)CCCN2CC(N)=O)n1 (stereo not given) | 81.01%
CN1CCN(S(=O)(=O)N2CCCCC2CCc2ccc(O)cc2)CC1 (stereo not given) | -0.6049%
CC(OCCCNC(=O)c1cccnc1O)c1ccccc1 (stereo not given) | 95.41%
O=C(c1c[nH]nc1-c1cccc(F)c1)N1CCNC(c2ccccc2)C1 (stereo not given) | 39.59%
CCc1cnc(N)nc1NCc1ccc(OC)cc1OC | -6.529%
O=S1(=O)CCC(c2nnc(-c3cnc4onc(C5CCCC5)c4c3)o2)C1 (stereo not given) | -3.167%

Structure (SMILES) | Percent Effect
CCc1ccc(C(=O)O)cc1S(=O)(=O)Nc1ccc(F)c(C#N)c1 | 3.443%
CSCCC(NC(=O)c1ccc2ccccc2n1)C(=O)NC(C)C (stereo not given) | 0.7963%
CCOCc1nc2c(c(NC(CC)c3ccnn3C)n1)CCNCC2 (stereo not given) | -1.595%
O=C1OCCN1CCNc1ncc2c(n1)CCN2c1ccccc1 | 15.29%
CCN(CC)Cc1ccc(C(=O)N2CCCCC2Cn2cccn2)o1 (stereo not given) | -4.824%
CN(C)c1ncnc2c1CCN(Cc1nccs1)CC2.O=C(O)C(F)(F)F | 13.78%
CC(Cn1cccn1)NC(=O)CCc1ccc(S(N)(=O)=O)cc1 (stereo not given) | 6.181%
CCS(=O)(=O)c1ncc(CN2CCCC2)n1CCc1ccccc1 | 1.853%
COc1ccccc1N1CCC(CNCc2cccc(C#N)c2)C1 (stereo not given) | -2.203%
CCOCC1CN(C(=O)CC2=CCCCC2)Cc2nnn(C)c21 (stereo not given) | 41.96%
O=c1oc(-c2ccc(F)cc2)nn1CCc1ccncc1 | -21.89%
CC(C)(O)CN1CCN(C(=O)c2cccc3[nH]ncc23)CC1 | 5.71%
Cc1ncccc1C(=O)Nc1ccc2ccn(CCN(C)C)c2c1 | -6.665%
CCOc1ccccc1C(CC(=O)Nc1ccccc1F)NC(C)=O (stereo not given) | -7.406%
CC(C#N)CNS(=O)(=O)c1ccc(Br)c(F)c1 (stereo not given) | 3.318%
CCc1noc(C(C)N2CCC(NC(=O)c3ccc(C)s3)CC2)n1 (stereo not given) | -3.823%
CCc1noc(C(C)N(C)CC(=O)Nc2cccc(C)n2)n1 (stereo not given) | 0.4126%
Cc1cc(CNC(=O)c2cc(C(C)C)n(C)n2)ccc1S(C)(=O)=O | -6.268%
Cc1cnn(CC2CCCCN2C(=O)c2ccc3[nH]cnc3c2)c1 (stereo not given) | 112.2%
CNc1nc(C(=O)N2CCN(c3ccc(Cl)c(Cl)c3)CC2)cs1 | 91.42%
CCn1ccc2ccnc(CC3CN(C(=O)c4cnco4)C3)c21 | 144.4%
COc1c(CNC2(c3noc(C)n3)CCC2)c(C)nn1C.Cl | -0.07917%
O=C(NCCS(=O)(=O)N1CCc2ccccc21)c1c(O)cc(F)cc1F | 11.09%
O=C(Cc1ccc2c(c1)OCC2)Nc1nn[nH]n1 | 216.7%
CCCc1nc(C(=O)N2CCN(C(=O)c3ccc(OC)cc3)CC2)cs1 | 10.06%
Cc1cc2n(n1)CC(CNC1CCN(c3ccccn3)CC1)CN2 (stereo not given) | 4.836%
CC(NCc1ccc(OCC(N)=O)cc1)c1ccc(Cl)cc1.Cl (stereo not given) | -2.794%

Structure (SMILES) | Percent Effect
CS(=O)(=O)N1Cc2nccn2CC(CNC(=O)c2cccnc2)C1.O=C(O)C(F)(F)F (stereo not given) | -1.051%
Cc1cnc(C(=O)N2C[C@H]3CN(Cc4cccs4)C[C@H]3C2)cn1 | 71.69%
Cn1ncc2c(N3CCN(C(N)=O)CC3)nc(C3CCCC3)nc21 | 2.978%
COCc1noc(Cn2ncn3cccc3c2=O)n1 | -2.273%
CCN(CC)CCn1ccnc1-c1cccc(O)c1 | 9.33%
CCS(=O)(=O)c1ncc(CN2CCOCC2)n1CCCc1ccccc1 | 6.125%
Cc1cc(C(=O)N2C[C@@H](CN3CCCCC3)[C@@H](CO)C2)ccc1O | -7.322%
CCc1oc(C(=O)NCCc2nc(C(=O)O)cs2)cc1CN1CCCC1 | 10.42%
Cc1nnc(NC(=O)NC2CCOc3ccccc32)s1 (stereo not given) | 11.11%
O=C1CCCN1Cc1ncn2c1CN(C(=O)NC1CCCCC1)CCC2 | 133.6%
CC(C)n1cnnc1CN(C)Cc1ccoc1 | 9.92%
Cc1nc(C(=O)NCCS(=O)(=O)N2CCCC2)cs1 | 99.98%
O=C1NC2(CCN(C/C=C/c3ccccc3)CC2)CC1c1ccccc1 (stereo not given) | 1.619%
Cc1ccc(NC(=O)c2cccc(OCc3nnnn3C)c2)nc1 | 97.4%
Cc1cccc(CS(=O)(=O)c2nnc([C@@H](N)Cc3ccccc3)o2)c1.Cl | 119.9%
COc1ccc(S(=O)(=O)N2CCOC(Cn3ccnc3)C2)cc1.Cc1ccc(S(=O)(=O)O)cc1 (stereo not given) | 106.9%
CN(Cc1nnc(-c2cccs2)o1)Cc1nc2c(s1)CCCC2 | -3.278%
CNc1nc2c(c(C(=O)N3CCCC3)n1)CN(Cc1ccco1)CC2 | 133.6%
CCN(Cc1ccccc1)C(=O)CCN1C[C@@H](C(=O)O)[C@H](C2CC2)C1 | 110.3%
Cl.O=C(NCCn1nc(C2CCNC2)c2cccnc21)C1CC1 (stereo not given) | 104.4%
COc1c(C)cnc(CN2CCCCC2Cn2nc(C)nc2C)c1C (stereo not given) | 6.225%
Cc1ccc(CN2CCC(CNC(=O)Cn3cncn3)CC2)cc1 | -4.206%
Cn1c(=O)c2cc(C(=O)NCCc3ccccc3)ccc2n(C)c1=O | 97.39%
CCOCc1ccccc1NC(=O)NC1CCN(c2ccccc2)C1 (stereo not given) | 9.486%
Cc1ccccc1CN(Cc1ccccn1)C(=O)CN(C)C(C)C | -1.429%
COCC(C)(CCO)NC(=O)Nc1cccc(F)c1C (stereo not given) | -3.176%
Cc1ccccc1CN1C[C@@H]2OCC(=O)N(CC(N)=O)[C@@H]2C1 | -9.838%

Structure (SMILES) | Percent Effect
CCNC(=O)N(C)Cc1ccc(SC)c(OC)c1 | -16.12%
CN1CCC(NC(=O)c2cc(Cl)cc(Br)c2O)C1=O (stereo not given) | 99.64%
CCN(CC)CCC(=O)NCc1cc2n(n1)CCN(C(=O)N(C)C)C2 | -4.405%
CC(C)S(=O)(=O)CC(=O)N(Cc1ccsc1)c1ccccc1 | -3.342%
COCCC(=O)N1CCC2(CN(Cc3ccc(OC)c(F)c3)C2)C1 | 5.323%
O=CO.c1nc(CN2CCCC(Cc3ccc(NC4CCCC4)nn3)C2)c[nH]1 (stereo not given) | 168.2%
CCNC(=O)CC1CC2(CCN(C(C)=O)CC2)c2cc(F)ccc21 (stereo not given) | -4.484%
O=C(Nc1ccc(Cl)cn1)C1CCN(CCc2ccccn2)CC1 | 5.331%
CC(C)OCCOCc1cccc(NC(=O)NCc2ccncc2)c1 | 3.047%
COCCCN1CCC(NC2CSCCc3ccccc32)CC1 (stereo not given) | 3.161%
COc1ccc(Br)cc1CN(C)C(C)c1nc(C(C)C)no1 (stereo not given) | 18.35%
Cc1nc(CN(C)Cc2cnc(N3CCOCC3)s2)no1 | 89.45%
CCN(CC)S(=O)(=O)N(CC)Cc1ccc2c(c1)OCCO2 | 92.18%
CC(C)CNC(=O)Nc1cccc(CN2CCOC2=O)c1 | -15.82%
CCc1nnc(C(C)N2CCN(CCC(=O)NC3CC3)CC2)o1 (stereo not given) | 108.9%
CNC(=O)c1cc2c(nc1NC(C)C)CCN(C(=O)NC(C)C)CC2 | -1.585%
CCOCC(=O)Nc1ccc(-n2ccc(C(N)=O)n2)cc1 | 5.23%
CC(=O)N[C@@H]1CN(C(=O)c2ccncc2)C[C@H]1c1ccc(C)cc1 | -2.552%
NCCc1c(-c2ccc(F)cc2)[nH][nH]c1=O | 105.4%
CCCn1nc(-c2nc(COc3ccccc3)no2)ccc1=O | -3.247%
COCC1CCN(C(=O)c2cc(O)nc(CC(C)C)c2)CC1 | 9.231%
COCCNC(=O)c1cccnc1Sc1cc(OC)ccc1OC | 161.9%
Cc1ccc(CN(C)C(=O)CNC(C)(C)c2noc(C(C)(C)C)n2)o1 | 94%
CN(C(=O)CSc1ccccn1)C1CCCN(CCc2ccccc2)C1 (stereo not given) | -2.321%
